Data published in the supplement of paper PMC11417369.
± gives the standard deviation of the averaged measurements. Whole data set: some 25,000 sequences, median “ln(normalized median fluorescence intensity)” near 8.6, cut for the highest 2% near 10. Many of the other results were omitted from the sample, so the highest values are more common in it than they were.

System: PfAP2-EXP AP2 domain (GST-tagged)
Experiment: gcPBM binding intensity (ln(normalized median fluorescence intensity)); higher = stronger DNA binding
In short: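 An Agilent 4 × 180k array carrying primer-extended double-stranded 36-bp intergenic genomic probes and negative controls received GST-tagged P. falciparum DNA-binding domains expressed in E. coli, about 25 μg on average, for 1 h. The binding buffer contained 1× PBS, 1% milk, 0.2 mg/ml BSA, 0.5% salmon testes DNA and 0.03% Triton X-100. Binding intensity is the top Masliner-normalised natural-log median intensity across replicate spots of either probe orientation, read after Alexa488 anti-GST antibody staining and a 488 nm scan.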

Sequence	gcPBM binding intensity (ln)
CACTAAACATATACACGTACATGCAACGGATTTTTT [XGTACX_site461]	8.74 ± 0.3
ATAAATAAATAAAAGCGTACATATATATAAAATATA [XGTACX_site8107]	8.63 ± 0.27
ATTATAACACCTCCCCCCCTTTTTTTATGAAGACCA [CACACA_negctrl_site1043]	10.6 ± 0.18
TATATAAACCCGTACACACACATATATGTATATATA [CACACA_site3507]	8.91 ± 0.25
AATCGATAACAATGTAGTACCAGAAAAATAAATATT [XGTACX_site8501]	8.99 ± 0.3
ATTATGTGCCAATACACACACACATATATATATATA [CACACA_site468]	9.91 ± 0.44
TATATTTTACTCTTCACACATATACTCAATTTATAT [CACACA_site5357]	8.94 ± 0.31
ATATATATTATAAAATGTACAAATGTTATATAAAAT [XGTACX_site4750]	8.85 ± 0.45
TTACAACAGAATGGTATTTTTTTATTTTAAAGAAAA [TGCATGCA_negctrl_site230]	8.04 ± 0.38
ATTCGTCACATTTTTTGATATATATATATATATATA [CACACA_negctrl_site1785]	10.4 ± 0.4
TATATATATATATATTGTACATTTTTTTTTTTTTTT [XGTACX_site7891]	10.1 ± 0.23
GAAACGTTTTTGAGTAGTACACACACAATAAGGATG [XGTACX_site6809]	9.02 ± 0.45
TGTATACGCATATGTACACACATATATATGTATATG [CACACA_site3087]	8.65 ± 0.16
TGTTGTAAATATGTTTGTACATAAATATATTATTTA [XGTACX_site5442]	8.38 ± 0.35
GTTTATATTAAACAAACACACACATATATATATATA [CACACA_site8749]	10.2 ± 0.26
TAGATACATACACGCACACACATATATATATATATA [CACACA_site12]	10.2 ± 0.29
AGTGAAATTTTAGTCACACAGTTTTATCTTTAAGAA [CACACA_site5202]	8.12 ± 0.52
TATATGTAAATGGACACACACATATATATATATATA [CACACA_site3659]	10.1 ± 0.36
ATAATGTTTTATAATACACACATTATATATATAAAT [CACACA_site6101]	8.4 ± 0.37
GTAAGTTGTGCATTCACACACATATATATATATATA [CACACA_site3303]	10.2 ± 0.28
GTATATAATTTATATTGTACGCATATTATTATCATT [XGTACX_site7277]	8.57 ± 0.25
ATAAATATTGGGTGCACACACATAATATATATATAT [CACACA_site2272]	10.1 ± 0.21
ATAAAAATAAATAAATGTACATATATATATATATAT [XGTACX_site1277]	10.1 ± 0.4

Sequence	gcPBM binding intensity (ln)
GACATAGTATTAAGTTGTACATATATAAAAATAAAT [XGTACX_site1583]	8.65 ± 0.32
AAACAAATATATATATGTACTTATAAAAAAAAAAAT [XGTACX_site2211]	8.54 ± 0.45
ATATATTATTATACATGTACATATATAGATATATAT [XGTACX_site4358]	8.53 ± 0.35
TTGTTCTTTCAAATTATACACACCAAAAAAAAAAAA [CACACA_site3070]	8.53 ± 0.4
TTATATATTTTTATGTGTACTTATATATATATATAT [XGTACX_site6211]	10 ± 0.13
ATATATATTATGTGTGTGCACTTTTGTTATTATTAT	9 ± 0.33
TACGATGTTTTAAAATGTACATAAAAGTCACATAAG [XGTACX_site3297]	8.52 ± 0.34
CATATACATACACATACACACATACAGACATACACA [CACACA_site6919]	8.69 ± 0.37
ATATAAATGTATATGACACACATATATATATATATA [CACACA_site889]	9.91 ± 0.3
TTTTCCAGTAAATATTTTTTTATAATATTTATATAT [CACACA_negctrl_site387]	8.3 ± 0.4
TATAATTATTTTTTCACACATATGTATTTATATATA [CACACA_site4205]	8.88 ± 0.43
GGTTGTATAAGTTTTTGTACATATATATATATATAT [XGTACX_site7487]	10.2 ± 0.49
ATGATGTGCAAGAGTAGTACACAATTTTGGGTTTAT [XGTACX_site501]	8.76 ± 0.39
GTTATACTCATATATACACACATATGTAAATATATA [CACACA_site5764]	8.94 ± 0.58
TATTATAATTAATATACACACGCTTATATATATATA [CACACA_site75]	9.93 ± 0.3
TATATATATATATATACACACATACATATATATATT [CACACA_site8185]	10.1 ± 0.4
TTTATAAAAATGAACACACACATATATATATATATA [CACACA_site3493]	10.4 ± 0.3
AACACATACAGATATGCACACATTTTATTCCATTAT [CACACA_site5565]	8.84 ± 0.34
AAAAAATATATATGCACACACAAAAAAACAAATTAA [CACACA_site1278]	8.78 ± 0.38
AAAATATAATATAATGCACACATAAAAAAAAAAAAA [CACACA_site7989]	8.52 ± 0.49
GTACACATATAGTAATAATTTTATTATATTTTTTTG [CACACA_negctrl_site843]	8.46 ± 0.3
ATCATGTTATATACATGTACATATATATATATATAT [XGTACX_site1329]	10.2 ± 0.3
